# A selection: hits, their analogues and other compounds. The true share with any hit is near 6.5%.
# HCMV antiviral – inhibitors of human cytomegalovirus | actives 4.5% (n = 410,000) | activity change, negative = inhibition, % at 57.5 µM | HFF cells, HCMV-luciferase reporter, 72 h; stronger effect = lower value | AID 1259415; in the data active = activity change below about -60%; inconclusive = no clear call, values can overlap the other calls; inactive = above about -39%
#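 Compounds were evaluated in HFFs infected with an HCMV luciferase reporter virus (MOI 1 PFU/cell). Luciferase in lysates collected 72 h post infection served as the replication measure.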
# VACV mCherry inh – vaccinia inhibition (mCherry reporter) | actives 0.63% (n = 310,000) | Vaccinia virus mCherry reporter infection, fluorescence | Potency, µM (series often up to 36.5 µM), most hits filed as inhibitors; calls by dose curve; tested in A549 cells; also: nearly all actives have a fitted effect of over 35% in size
# Lassa entry inh – inhibitors of Lassa virus binding or cell entry. Potency, µM (titrated, usually from 37.9 µM), most hits filed as inhibitors. actives 1.2% (n = 300,000). Lassa virus pseudotype entry inhibition, cell reporter; calls by dose curve; tested in HEK293 cells; also: nearly all actives have a fitted effect of over 50% in size
# VACV Venus inh – inhibitors of vaccinia virus (Venus reporter); actives 0.46% (n = 330,000); Vaccinia virus Venus reporter expression, fluorescence; Potency, µM (titrated, usually from 36.5 µM), usual class: inhibitors; calls by dose curve; tested in A549 cells; also: nearly all actives have a fitted effect of over 30% in size
# FMDV antiviral – foot and mouth disease virus antiviral activity. FMDV antiviral cell-based qHTS. Potency, µM (series often up to 57.9 µM), actives largely listed as inhibitors. actives 1.2% (n = 410,000). AID 1159524; calls by dose curve; tested in HEK293T cells; also: read-out not given here; nearly all actives have a fitted effect of over 45% in size
# MARV entry inh – blocks Marburg virus binding to or entry into cells; Marburg virus pseudotyped entry inhibition, cell reporter; Potency, µM (top dose mostly 37.8 µM), hits mostly inhibitors; actives 1.8% (n = 300,000); AID 540276; calls by dose curve; tested in HEK293 cells
# A number is an active result; 0 = inactive; ? = inconclusive; - = no result given; + = active, no number; ! = not active in a repeat; [ ] = remark or other dose.
SMILES,HCMV antiviral,VACV mCherry inh,Lassa entry inh,VACV Venus inh,FMDV antiviral,MARV entry inh
CN(C)c1ccc(/C=C(\C#N)C(=O)c2ccccc2)cc1,-62.9,-,-,-,0,-
COc1cc(CN2CCCC(n3cc(C(=O)N4CCCCC4)nn3)C2)cc(OC)c1 (stereo unspecified),-,0,-,0,0,-
CCCCC(=O)OCc1nc(N)nc(Nc2ccccc2C)n1,0,0,?,0,0,0
CCOC(=O)[C@]12Cc3cc(OC)ccc3[C@H]1N(C)C(=O)c1cc(OC)ccc12,-106,?,-,0,11µM,-
COc1ccc(/C=C\C(=O)c2c(O)ccc3c(C)cc(=O)oc23)cc1OC,-94.1,0,?,?,35.5µM,?
CC1=CC(=O)C(C(C)C)=C/C1=N/OS(=O)(=O)c1ccccc1,-88.5,-,-,-,25.1µM,-
Cc1ccc(NC(=S)NNC(=O)c2c(Cl)c(C)nn2C)cc1,-72.6,0,?,0,0,0
CC(CC(=O)OCC(=O)Nc1ccc2[nH]c(=O)[nH]c2c1)c1ccccc1 (stereo unspecified),0,0,0,0,0,0
COc1ccc(CCNC(=O)c2ccc3c(c2)CCN3S(C)(=O)=O)cc1,0,0,0,0,0,0
CCn1cc(C(=O)O)c(=O)c2cc(F)c(N/N=C/c3ccccc3[N+](=O)[O-])cc21,-71,0,?,0,20µM,0
Cc1cc(C)n(-c2nc3ccccc3c(=O)n2OCC#N)n1,-89,2.5µM,?,?,0,7.9µM
COc1ccc2nc(C)cc(N/N=C/c3cccc(OC)c3O)c2c1,0,1µM,?,?,0,?
C[N+](C)(C)CC(O)CC(=O)[O-] (stereo unspecified),-,0,-,0,0,-
O=c1cc(CSc2ncn[nH]2)[nH]c2c(Cl)cccc12,0,0,0,0,0,-
Cc1cnc(C)c(-c2ccc(F)c3c2OC(CNC(=O)Cc2c(F)cccc2F)C3)n1 (stereo unspecified),-,0,-,0,0,-
O=C(Cc1sc(-c2ccccc2Cl)nc1-c1ccccc1)Nc1ccccc1,-90,-,?,0,?,?
COc1ccc(N/C=C/C(=O)c2cc(OC)c(OC)c(OC)c2)cc1,-80,?,0,?,0,?
Cc1ccc(C)c(N2CCN(C(=O)CCc3nc(-c4ccccc4Cl)no3)CC2)c1,0,0,-,0,?,-
CCN1CCN(CC(=O)c2ccc(C)cc2)CC1,-67,-,-,-,0,-
COc1ccc(OC)c(C2=NOC(C(=O)Nc3ccccc3SC)C2)c1 (stereo unspecified),0,-,0,-,0,0
O=C(c1ccc([N+](=O)[O-])s1)N1CCCc2ccccc21,?,10µM,?,?,0,?
Cc1occc1C(=O)NNC(=S)NCc1ccc(Cl)cc1,-68.9,0,-,0,?,-
COC(=O)[C@@]1(Sc2ccc(OC)cc2)CC(=O)N[C@@H]1c1ccc(OC(C)C)c(OC)c1,0,-,-,-,-,-
CCC(C)NC(=O)CSc1nc2cc(S(=O)(=O)N3CCOCC3)ccc2n1CC (stereo unspecified),0,0,0,0,0,0
Cc1cc(=O)n2nc(N3CCCC(C(=O)NC4CCC(C)CC4)C3)sc2n1 (stereo unspecified),-61,0,0,0,0,0
SMILES,HCMV antiviral,VACV mCherry inh,Lassa entry inh,VACV Venus inh,FMDV antiviral,MARV entry inh
CC(C)NC(=O)C1=CC(c2ccc3c(c2)OCO3)=NS(=O)(=O)N1C,0,0,?,0,0,0
O=C(Cc1sc(-c2ccccc2Cl)nc1-c1ccccc1)Nc1ccc(F)cc1,-60,-,0,0,0,?
COc1cc(C(=O)NNC(=O)c2ccccc2Br)ccc1OCC(=O)N1CCOCC1,0,0,0,0,0,0
COCc1c(C(=O)NC2CCOC(C)(C)C2)cnn1-c1nccc(-c2cccs2)n1 (stereo unspecified),-,0,-,0,0,-
CCOC(=O)c1c(N)sc2c(OCC)c(Br)ccc12,0,0,0,0,-,?
O=C(O)c1cc(/C=C/c2ccc(N3CCOCC3)cc2)nc2ccccc12,0,0,?,0,10µM,?
O=C(CCCSc1nnc(SCCCC(=O)c2ccc(F)cc2)s1)c1ccc(F)cc1,0,?,?,11.2µM,-,?
Cc1ccc(-c2nc(CS(=O)CC(=O)NCCCN3CCN(Cc4ccccc4)CC3)c(C)o2)cc1 (stereo unspecified),-75.5,?,?,?,0,11.2µM
O=C1OCC/C1=C\c1ccccc1,0,0,0,0,0,0
COc1ccccc1-c1csc(NC(=O)c2ccc(N3C(=O)CCC3=O)cc2)n1,0,-,-,-,18µM,-
O=S(=O)(c1ccccc1)c1nc(NCc2ccccc2)sc1Cl,-70,0,0,0,0,0
COCCN(CC(=O)Nc1cccc(C)c1C)C(=O)c1cc(-c2ccncc2)nc2ccccc12,0,-,-,-,0,-
O=C(COC(=O)c1ccccc1OCc1ccccc1Cl)NC1CCS(=O)(=O)C1 (stereo unspecified),0,-,-,-,0,-
CCOc1ccccc1C(=O)Nc1cc2c(cc1N1CCCC1)n(CC)c(=O)n2CC,0,-,-,-,?,-
CCOc1ccc2nc(SCC(=O)NC3CCCCC3)[nH]c2c1,?,0,0,0,0,10µM
CC1CCN(c2nc(-c3cccnc3)nc3scc(-c4ccccc4)c23)CC1,0,-,-,-,0,-
CC1Cc2ccccc2N1C(=O)Cn1cnc2ccccc21 (stereo unspecified),0,0,0,0,0,?
Cc1cccc(OCC(=O)Nc2ccc3c(c2)nc(CCN2CCN(c4ccccn4)CC2)n3C)c1,+,-,-,-,32µM,-
Cc1cc(CNC(=O)c2cnn(-c3ncc4c(n3)-c3ccccc3CCC4)c2C2CC2)on1,-,0,-,0,0,-
CCOc1ccc(C2=CS/C(=C(\C#N)c3nnc4n3CCCCC4)N2CC)cc1,-63,?,?,0,?,?
C=CC[C@@H](CC(=O)N[C@H](CO)Cc1ccccc1)C(=O)N[C@H](COC(=O)[C@@H](CC=C)CC(=O)OC(C)(C)C)Cc1c[nH]c2ccccc12,0,22µM,-,13µM,?,-
CC(CC(c1ccccc1)c1ccccc1)NC(C)(C)C (stereo unspecified),0,-,-,-,-,-
O=C1CCC/C1=c1\s/c(=C\c2cccnc2)c(=O)n1-c1ccccc1,-79,0,0,0,?,?
O=[N+]([O-])c1ccc2c(c1)ncn2-c1ccccc1,-70,0,?,0,0,0
Cc1ccc2c(c1)cc(C(=O)NCc1ccc(F)cc1)n2C,?,0,2µM,0,0,?
SMILES,HCMV antiviral,VACV mCherry inh,Lassa entry inh,VACV Venus inh,FMDV antiviral,MARV entry inh
CCCCCCCCSc1nnc(/N=C/N(C)C)s1,0,0[7.34 µM],0,0[7.34 µM],0,0
C[n+]1ccc(/C=C/c2ccc(Br)cc2)cc1,-63,?,0,?,0,?
Cc1ccc(Cl)cc1NC(=O)COC(=O)c1ccc(COc2ccc3c(C)cc(=O)oc3c2)cc1,0,-,0,-,-,0
O=C(O)Cc1ccc(N2N=C(c3ccccc3)CC2=O)cc1,?,0,-,0,0,-
COc1ccc(/C=N/N=C/c2ccc(OC)c(OC)c2)cc1OC,0,-,0,-,0,0
COc1cc(C(=O)Oc2c(CN3CCOCC3)cc(Cl)c3cccnc23)cc(OC)c1OC,-,?,-,?,?,0
COc1ccc(S(=O)(=O)N(CC(=O)NCCc2ccccc2)c2ccc(Cl)cc2)cc1,0,0,0,0,0,0
